What was measured:
Details in all cases: concentration: 1 μM, replicates: in singlicate; n = 1
[1] = test system: FGR
[2] = test system: FLT1
[3] = test system: FLT3-autoinhibited
[4] = test system: FLT3
[5] = test system: FLT4
[6] = test system: FRK
[7] = test system: FYN
[8] = test system: GAK
[9] = test system: T1, GCN2(Kin.Dom.2,S808G)
T1 construct: gene EIF2AK4

[10] = test system: GRK1
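Further: KINOMEscan kinase panel screen.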

SMILES | %Inh [1] [%] | %Inh [2] [%] | %Inh [3] [%] | %Inh [4] [%] | %Inh [5] [%] | %Inh [6] [%] | %Inh [7] [%] | %Inh [8] [%] | %Inh [9] [%] | %Inh [10] [%]
Cc1ccc(Oc2ccc(Nc3ncnc4cc[nH]c34)cc2C)cn1 | 29 | 92.5 | 23 | 3 | 0 | 12 | 0 | 10 | 0 | 9
COc1ccc(CNC(=O)NC2CCN(c3ccnc(Nc4ccc(F)cc4)n3)C2)cc1 (centres unmarked) [GSK1379706] | 19 | 21 | 0 | 16 | 0 | 14 | 20 | 19 | 4 | 5
C[C@@H]1CC[C@H](C(=O)NC2CCCCC2)CN1c1cc(-c2ccc3c(N)n[nH]c3c2)nc(N)n1 [GSK2291363] | 27 | 35 | 9 | 9 | 14 | 19 | 21 | 17 | 0 | 0
O=c1cc(N2CCOCC2)nc2n(Cc3ccc(F)c(Cl)c3)ccn12 [GSK2297099] | 25 | 10 | 2 | 0 | 0 | 0 | 56 | 1 | 2 | 0
Cc1cccc(-c2nc(Nc3ccc4c(cnn4C)c3)c3ccccc3n2)n1 [GW876731] | 0 | 0 | 0 | 9 | 0 | 13 | 9 | 19 | 12 | 1
Nc1ncnc2c1ncn2-c1cccc(F)c1 [SKF-97560] | 0 | 22 | 35 | 47 | 19 | 0 | 0 | 1 | 0 | 10
COc1cc2nccc(Nc3cccc(Oc4ccccc4)c3)c2cc1OC.Cl [GW284543] | 25 | 24 | 10 | 6 | 38 | 0 | 36 | 0 | 0 | 0
Fc1cccc(CSc2nnc(-c3ccc4c(c3)CCO4)o2)c1 | 0 | 0 | 23 | 0 | 15 | 15 | 3 | 3 | 4 | 7
O=C(Nc1n[nH]c2cc(-c3ccccc3F)ccc12)C1CC1 [SB-733371] | 14 | 29 | 0 | 38 | 0 | 0 | 0 | 0 | 0 | 12
Cl.c1ccc(Cn2cnc3cc(Nc4ncnc5ccccc45)ccc32)cc1 [GW272142] | 23 | 16 | 0 | 0 | 3 | 0 | 10 | 0 | 0 | 0
COc1cccc(C2=C(Nc3cccc(C(=O)O)c3)C(=O)NC2=O)c1 [SB-390770] | 14 | 13 | 5 | 0 | 25 | 2 | 29 | 21 | 0 | 14
CCCNC(=O)Nc1ccc(Oc2ncnc3ccn(C)c23)cc1 | 0 | 0 | 2 | 45 | 10 | 0 | 1 | 3 | 10 | 24
COc1ccc(Nc2nccc(N3CCC(NS(=O)(=O)c4ccc(NC(C)=O)cc4)C3)n2)cc1 (centres unmarked) [GSK1379729] | 26 | 26 | 27 | 29 | 26 | 16 | 15 | 9 | 14 | 9
COc1cc(Nc2nccc(N3CCC(NC(=O)C4COc5ccccc5O4)C3)n2)cc(OC)c1OC (centres unmarked) [GSK1379761] | 33 | 23 | 0 | 37 | 25 | 3 | 29 | 37 | 0 | 0
Nc1ncnc2c1ncn2-c1cccc2ccccc12 [SKF-97184] | 6 | 0 | 0 | 0 | 10 | 0 | 0 | 0 | 0 | 31
CCC(=O)c1c(-c2ccccc2)c2cc(Cl)ccc2c(=O)n1Cc1ccc(C(=O)O)cc1 | 0 | 0 | 4 | 0 | 0 | 0 | 0 | 0 | 12 | 0
COc1ccc(-n2cnc3c(N)ncnc32)cc1 [SKF-97236] | 0 | 24 | 34 | 83 | 22 | 0 | 25 | 27 | 0 | 0

From article PMC5540273 (PLoS ONE, 2017)
